Compounds without any hit were thinned out: in the full panel of roughly 79,000, 15% have a hit. Activity calls are given as the source filed them. No stated cut-off is given here; in the data, active means growth inhibition above about 70%; inactive means the rest.

The experiment can be described thus: NCI Yeast Anticancer Drug Screen. Data for the mlh1 rad18 strain (AID 175). The following applies: S. cerevisiae mlh1 rad18 strain growth inhibition; at 50.0 µM; active compounds read high. On the procedure: Growth inhibition of yeast strains with defined genetic alterations is measured as a screen for potential anti-cancer activity. Selected strains with alterations in DNA damage repair or cell cycle control were exposed to compounds and growth inhibition was measured relative to vehicle treated controls. The strain used in this assay is mlh1 rad18
For `OC1OC(COC(c2ccccc2)(c2ccccc2)c2ccccc2)C(O)C(O)C1O` (stereo not given), the growth inhibition was -17% (inactive).
Under `Oc1ccc(N=Nc2ccc(Br)cc2)c(O)c1` stands 22.8% (inactive).
With `COC(=O)c1cccc(Br)c1`, the growth inhibition is 13.4% (inactive).
As to `CC(=O)OC(C(=O)O)c1ccccc1` (stereo not given), the growth inhibition was 23.5% (inactive).
To `CN(C)c1ccc(S(=O)(=O)O)cc1` belongs 21.9% (inactive); to `CN(C)C(C)(C)CC(C)(C)C`, 26.6% (inactive).
Regarding `O=C(O)COCC(=O)O`, the growth inhibition is 4.75% (inactive).
`COc1cc(C2c3cc4c(cc3C3OC(=O)C2C3CO)OCO4)cc(OC)c1OC` (stereo not given): the growth inhibition was -3.85% (inactive).
As to `CCCC(=O)Nc1ccc2c(c1)CN1C(=O)c3ccccc3C1=N2`, the growth inhibition was -7.15% (inactive).
For `Cc1ccccc1N=C(c1ccccc1)C1C(=O)c2ccccc2C1=O`, the growth inhibition was 12.6% (inactive).
Turning to `CCOC(=O)c1cc(/C=C/c2cccc(Cl)c2)on1`, the growth inhibition was 47.4% (inactive).
Take `CCN=c1cc2sc3cc(NCC)c(C)cc3nc-2cc1C`: the growth inhibition is -22.6% (inactive).
Take `CCOC(=O)c1coc(C(=O)OCC)c1C(=O)OCC`: the growth inhibition was 5.3% (inactive).
To `CC1OC(Oc2c(-c3ccc(O)c(O)c3)oc3cc(O)cc(O)c3c2=O)C(O)C(O)C1O` (stereo not given) belongs 38.4% (inactive); to `O=[N+]([O-])c1ccc(-c2ncc(-c3ccc(Br)cc3)o2)cc1`, 3.45% (inactive); to `COc1cc2cc(c1Cl)N(C)C(=O)C[C@H](OC(=O)[C@H](C)N(C)C(C)=O)[C@]1(C)O[C@H]1[C@H](C)[C@@H]1C[C@@](O)(NC(=O)O1)[C@H](OC)C=C/C=C(\C)C2`, 25.3% (inactive).
For `COc1ccc(C2OC(N)=C(O)C2=O)cc1OC` (stereo not given), the growth inhibition was -31.9% (inactive).
For `Cc1ccc(C(=O)N/N=C/c2ccc3c(c2)OCO3)cc1`, the growth inhibition is 6.75% (inactive).
Regarding `CC(=O)OCCC(C)CCC=C(C)C` (stereo not given), the growth inhibition is 2.4% (inactive).
Take `CCOC(=O)c1ccc(Nc2sc(C(=O)c3cccc([N+](=O)[O-])c3)c(N)c2C#N)cc1`: the growth inhibition was 0.55% (inactive).
With `O=c1c2ccccc2c(Br)c(Br)c2ccccc12`, the growth inhibition is 27.4% (inactive).
`COc1ccc(NC(=O)CCl)cc1`: the growth inhibition was 23.6% (inactive).
Consider `Oc1ccc(Cc2ccccc2)c2cccnc12`, for which the growth inhibition is 34.6% (inactive).
To `CCN1C(=O)/C(=C/C=C/N(C)c2ccccc2)SC1=S` belongs 7.85% (inactive); to `O=c1[nH]c(O)c(/C=C2/C=Nc3ccccc32)[nH]1`, 0.6% (inactive).
`O=C(Nc1cccc(NC(=O)Nc2cc(C(F)(F)F)ccc2Cl)c1)Nc1cc(C(F)(F)F)ccc1Cl`: the growth inhibition is 11.7% (inactive).
Consider `O=c1cc(-c2ccccc2)oc2c1ccc1ccccc12`, for which the growth inhibition was 38.5% (inactive).
In the case of `O=C(NCCNC(=O)c1ccc(Cl)cc1Cl)c1ccc(Cl)cc1Cl`, the growth inhibition was -20.2% (inactive).
Under `C=C[Si](OC(C)=O)(OC(C)=O)OC(C)=O` stands 1.65% (inactive).
To `Cc1cc(N2CCC(N3CCCC3)CC2)nc(/N=C(\N)Nc2ccc(Cl)c(Cl)c2)n1` belongs 34% (inactive); to `CCOc1ccc(/C=C/C(=O)c2ccccc2)cc1`, -19.6% (inactive); to `CCCCCCCCCCCCCC(=O)Oc1ccc[nH]c1=O`, 0.7% (inactive).
Turning to `Clc1ccc(-c2n[nH]c3c2Cc2ccccc2-3)cc1Cl`, the growth inhibition is 7.45% (inactive).
With `CC(C)=NNC(N)=S`, the growth inhibition is -3.95% (inactive).
Regarding `c1csc(-c2cc(-c3cc(-c4cccs4)[nH]n3)n[nH]2)c1`, the growth inhibition was 2.6% (inactive).
To `CCOC(=O)CCCC(=O)OCC` belongs 19.6% (inactive); to `CCc1ccc(/C(C#N)=C/C=C/c2ccccc2)cc1`, 14.7% (inactive).
To `O=C(O)C(O)c1ccccc1` (stereo not given) belongs 10.7% (inactive); to `O=c1cc(-c2ccccc2)nc2cc(-c3ccco3)[nH]n12`, -3.85% (inactive).
Under `CCOc1ccc(I)cc1` stands -11.7% (inactive).
